Data on 114 compounds can be found in ChEMBL document CHEMBL4513216, “Probing the Open Global Health Chemical Diversity Library for Multistage-Active Starting Points for Next-Generation Antimalarials” (ACS Infect Dis, 2020).

About 8,600 (12%) of roughly 69,000 compounds showed an effect of 50% or more. Only a selection was taken, and strong results are over-represented in it overall.

The assay relates to Plasmodium berghei. Nature of the assay: Screen against P. berghei liver stage (PbLuc), transformed with Luciferase, at 10uM. Particulars: tested at 10 uM. The assay is classed as functional, HepG2.
Regarding `Cc1nccc(-c2cccc(NCC(=O)N3CCCCCCC3)c2)n1`, the INHIBITION is listed as 18.9%.
In the case of `O=C(NCCc1nccs1)[C@H](c1ccccc1)n1cnnn1` it was -20.8%; in that of `Cc1ccc(O)c(CNCC(C)c2nc3ccccc3o2)n1` (centres undefined), 43.1%.
As to `CC(=O)c1cccc(NC(=O)NCCCc2nc(C(C)C)no2)c1`, the INHIBITION was determined as -34.8%.
Consider `Cc1c(OCC(=O)NCc2ccccc2)c(=O)ccn1C`, for which the INHIBITION came to 57.3%.
Regarding `CCN(CC)C(CNCc1cc(F)cc(F)c1)c1ccco1` (centres undefined), the INHIBITION was 34.1%.
The value for `Cc1cccc(CN2C(=O)CO[C@@H]3CN(Cc4cnn(C)c4)C[C@H]32)c1` was 45.2%; that for `O=C(CN1C=Nc2ccccc2S1(=O)=O)NCC1CC1` was 29.2%.
The value for `CCN1CCN(C)C(=O)C12CCN(Cc1csc(C)n1)CC2` was -1.28%.
In the case of `O=C(CCn1cccn1)N1CCC(c2nnc(-c3ccsc3)o2)CC1` it was 5.86%; in that of `Cc1ccc(C)n1-c1ccsc1C(=O)NCC(=O)N1CCCC1`, -7.7%; in that of `Cc1nc(CN2C[C@@H]3CN(C(=O)C4CC4)C[C@@H]3C2=O)cs1`, 42.6%.
Regarding `O=C(c1ccc(F)cc1)N1CCN2C[C@H](Oc3cccnc3)C[C@H]2C1`, the INHIBITION came out at 44.2%.
The value for `CN1CCN(Cc2cccnc2)C2(CCN(Cc3ccoc3)C2)C1=O` (centres undefined) was -24.9%.
Regarding `CC(=O)N1CCN(C(=O)NC(C)C)CC2(CC(=O)N(C)C2)C1` (centres undefined), the INHIBITION was determined as -3.52%.
`O=C(COc1cccc(F)c1)N1C[C@@H](CN2CCCC2)C[C@H](CO)C1`: the INHIBITION came out at -1.315%.
Regarding `Cc1nccn1-c1nccnc1C1CCCN(C2CCCC2)C1` (centres undefined), the INHIBITION was 59.45%.
On to `Cc1nn(C)c2c(N3CCN(C(=O)C4CC4)CC3)ncnc12`, for which the INHIBITION is 44.1%.
In the case of `COCCN(CCOC)S(=O)(=O)N(C)Cc1ccncc1` it was 56%.
The value for `c1cncc(-c2ncnc3c2CCN(Cc2ccsc2)CC3)c1` was 3.58%; that for `O=C(NCCCn1ccnc1)C1COCC(=O)N1Cc1ccccc1` (centres undefined) was 38.3%; that for `COc1ccc(F)cc1S(=O)(=O)N1CCN(CCn2ccnc2)CC1` was 18.2%.
The value for `CCOc1ccc(N2CCCN=C2NC(=O)c2ccc(Cl)cc2)cc1` was 19.3%; that for `Cc1n[nH]c(CN2CCN(c3ncnc4scc(C)c34)CC2)c1Cl` was 68.2%; that for `Cc1cccc(N2CCc3ncc(CNc4ccccn4)n3CC2)n1` was -26.1%.
As for `CCCC(=O)N1CCCN(C(=O)c2oc(C)nc2C)CC1`, the INHIBITION was found to be 80%.
The value for `CN(C)[C@@H]1CCN(C(=O)c2cccn2C)[C@H]1Cc1cnn(C)c1` was 57.9%.
`CC(O)CN1CCN(Cc2coc(-c3ccccc3)n2)CC1` (centres undefined): the INHIBITION is listed as 1.45%.
Regarding `CN(C)C1CC2(CCN(C(=O)C3(C#N)CC3)CC2)c2ccccc21` (centres undefined), the INHIBITION came out at 57.5%.
`CCN(CC)C(=O)N1CCN(C2=NCC(C)S2)CC1` (centres undefined): the INHIBITION is on record as 65.7%.
With `CC(C)n1c(C2CCCN(Cc3ccnn3C)C2)nc2ccccc21` (centres undefined), the INHIBITION is listed as 23.9%.
The value for `Cc1cnn(CCNCc2ccccc2C#N)c1` was 51%.
As to `CC(C)c1cc(C(=O)N2C[C@@H]3CC[C@H]2CN(Cc2cccnc2)C3)no1`, the INHIBITION is 2.02%.
In the case of `Cc1cccnc1C(=O)N1C[C@@H]2CC[C@H](Oc3cccc(F)c3)[C@@H]2C1` it was 20.8%; in that of `COc1ccc(Cl)cc1NCc1nc2[nH]c(C)c(C)c(=O)n2n1`, 16%; in that of `CCCOc1ccc(Cl)cc1NC(=O)NCCC(=O)N(C)C`, -5.32%.
`CC(C)c1nnc2n1CCN(C(=O)c1cccc(S(C)(=O)=O)c1)C2`: the INHIBITION is recorded as 45.7%.
The value for `CN(C)S(=O)(=O)N1CCC(c2ccncn2)CC1` was -9.32%; that for `O=C(C1CCC1)N1CCC2(CCCN2CC2CC2)CC1` was 22.3%.
The value for `CC(C)CCN1CCC2(CC1)NCc1ccccc1NC2=O` was 25.9%.
In the case of `CC(C)Sc1nnnn1C1CCCC1` it was 66.9%; in that of `Cc1cc(-n2c(C)cn(CN(C)C3CCS(=O)(=O)C3)c2=O)no1` (centres undefined), 38.8%.
On to `CNc1cc(C)nc(C2COCCN2Cc2csc(C)n2)n1` (centres undefined), for which the INHIBITION was 53.6%.
`CCC(=O)N1CCCCC1c1nc(O)c2c(n1)CN(C(=O)C1CC1)CC2` (centres undefined): the INHIBITION is listed as 34.65%.
The value for `c1ccc(CN2CCN3C[C@H](Oc4cncnc4)C[C@H]3C2)nc1` was -8.6%; that for `COc1ccc(N2CCN(C(=O)[C@@H]3C[C@@H](O)CN3)CC2(C)C)cc1` was 35.3%.
For `Cn1nc(CN2CCCC2)c2c1CN(C(=O)c1cnccn1)CC2`, the INHIBITION is recorded as 43.4%.
In the case of `CCn1nnnc1-c1cccc(NC(=O)CCOC(C)C)c1` it was 4.01%.
The value for `COc1cccc(CNc2c(O)c(=O)c2=O)c1` was 0.207%; that for `O=C1CC(c2ccsc2)c2snc(C(=O)O)c2N1` (centres undefined) was 72.6%.
Regarding `O=C(NC1CC1)c1cc(NC(=O)N2CCCC(O)C2)ccc1Cl` (centres undefined), the INHIBITION is 28.5%.
In the case of `CSc1cccc(CNC(=O)[C@H]2CNC[C@H](C(=O)N3CCOCC3)C2)c1`, the INHIBITION is on record as 35.8%.
As to `O=C(c1ccsc1)N1CCN(CC(O)c2cccc(F)c2)CC1` (centres undefined), the INHIBITION came out at 40.6%.
The value for `CC(C)(N)C(=O)N1CCCC(c2cncc(Oc3cccnc3)n2)C1` (centres undefined) was 41.2%; that for `CS(=O)(=O)N[C@@H]1CCO[C@]2(CCN(C(=O)c3cscn3)C2)C1` was 35.7%; that for `Cc1n[nH]cc1CNC(=O)[C@H]1CCCCN1C(=O)OC(C)(C)C` was 34.1%.
For the compound `CCOCC(=O)N1C[C@@H](O)[C@H](NC(C)=O)C1`, the INHIBITION was found to be 4.41%.
For `COc1ccc(Cl)cc1CNC(=O)CN1CCC2(CCOC2)C1` (centres undefined), the INHIBITION is given as 39.6%.
As to `CCOCC(=O)N1CCC(c2nccn2C)CC1`, the INHIBITION is reported as 11.8%.
In the case of `Cc1cnc(N2CC[C@@]3(O)CCCC[C@H]3C2)nc1-c1ccnn1C`, the INHIBITION is listed as 30.4%.
The value for `Cc1ccccc1N1CCN(C(=O)c2cnc(N(C)C)nc2C)C(C)C1` (centres undefined) was 25.8%; that for `Cc1cc(C(=O)N2CCOC(c3nc(C(C)C)n[nH]3)C2)no1` (centres undefined) was 25.1%.
In the case of `Cc1ccc(CN2Cc3nnn(C)c3C(COCCN(C)C)C2)s1` (centres undefined) it was 10%; in that of `CCc1nc(C)c(C(=O)N[C@@H]2c3ccccc3C[C@@H]2O)o1`, -5.22%; in that of `O=C(Cn1nc2ccccc2n1)N1CCCn2cncc2C1`, 1.37%.
Consider `COc1cc(N2CC[C@@H]3O[C@H](C(=O)N(C)C)C[C@@H]32)ncn1`, for which the INHIBITION worked out at -20.1%.
In the case of `CN(Cc1ccco1)Cc1ccccc1CNC(=O)c1cc[nH]n1` it was 30.1%.
The value for `Cc1cc(N2CCN(Cc3ccsc3)C(CCO)C2)nc(N)n1` (centres undefined) was 50.5%; that for `CCN1CCN(C(=O)C2CC(=O)N(c3cnn(C(C)C)c3)C2)CC1` (centres undefined) was 23.1%.
Consider `Cc1nn(Cc2ccccc2)c(C)c1CNC1CCc2ncnn2C1` (centres undefined), for which the INHIBITION is recorded as -10.1%.
In the case of `CC(C)NS(=O)(=O)c1cc(C(=O)O)cc(-c2ccccc2F)c1` it was -108%.
`O=C(c1cc(C2CCCC2)no1)N1CCCCC1`: the INHIBITION amounted to -12.5%.
The value for `CSc1ccc(-c2cc(CN)nc3ccnn23)cc1` was 13%; that for `CNC(=O)C1CNCCN1C(=O)c1ccc(C(F)(F)F)nc1C` (centres undefined) was -15.3%.
On to `C[C@]1(O)CCN(Cc2c[nH]cn2)C[C@@H]1Oc1cccc(F)c1`, for which the INHIBITION stood at 32.3%.
Take `CCOCCOC(C)C(=O)NCc1cn2cc(Cl)ccc2n1` (centres undefined): the INHIBITION was 53.4%.
The value for `Cc1nccn1-c1ccc(C(C)NCCc2ccccn2)cc1` (centres undefined) was 62.8%; that for `CN(C)c1ncccc1C(=O)N1CCc2c(ncn2C2CC2)C1` was -10.785%.
In the case of `COCc1nc(C(=O)NS(=O)(=O)c2ccc(F)cc2F)cs1` it was -1.95%.
The value for `CNc1nc(C2CCCN2C(C)=O)nc2c1CN(C1CCCC1)CC2` (centres undefined) was 67.9%; that for `Cn1ncc2c1CCCN(C(=O)C1CCCC1)C2` was 22.75%; that for `CCC(C(=O)NCc1csc(-c2ncccn2)n1)n1cccn1` (centres undefined) was 60.4%.
`O=C(NN1CCCc2ccccc21)c1c[nH]c(=O)[nH]1`: the INHIBITION was 32.3%.
In the case of `CCOC(=O)N1CCN(C(=O)c2sc(-c3ccccc3)nc2C)CC1`, the INHIBITION came to 74.7%.
In the case of `CCN(CC)c1ccc(C(=O)N2CCC(c3nc(C)no3)CC2)cn1` it was 30.25%; in that of `Cc1cc(N(C)CCn2ccnc2C)n2nccc2n1`, 48.1%.
The value for `CC(=O)N1CCC(Cc2ccc(-c3ccnn3C)nc2)CC1` was 9.45%; that for `CC(C)NC(=O)N1CCC2(CC1)NC(=O)CC2c1ccncc1` (centres undefined) was -3.51%; that for `Cc1cc(C)n(CC2CN(Cc3nnc(C)o3)CCO2)n1` (centres undefined) was 5.1%.
The value for `CC(C)(C)CN1CCCC(O)(CN2CCc3[nH]ncc3C2)C1=O` (centres undefined) was 22.6%; that for `COc1cccc(CC(=O)N2CCc3nc(C(N)=O)sc3CC2)c1` was -16.9%.
Regarding `COCC(=O)N1CCC(c2noc3nc(C)cc(C(F)(F)F)c23)CC1`, the INHIBITION turned out to be 15.4%.
In the case of `CC(=O)N1CC2(CCNCC2)c2cc(C)ccc21` it was 7.77%; in that of `CCn1cc(-c2cc(-c3cc(CN(C)C)cs3)nc(N)c2C#N)c(C)n1`, 76.6%; in that of `Cn1ccnc1CN1CCN(CC(O)c2cc(F)ccc2F)CC1` (centres undefined), 21.5%.
Consider `CC(C)(CNc1ccc(C#N)c(C(F)(F)F)c1)C(N)=O`, for which the INHIBITION is listed as -21%.
In the case of `CCCC(C)C(=O)NCc1cn2cc(Br)ccc2n1` (centres undefined) it was -19%; in that of `O=C(NCc1ccco1)[C@@]12CCO[C@@H]1CCN(CCN1CCCC1)C2`, 22.4%.
For `Cc1cc(NC(=O)CN2CCc3cncnc3C2)no1`, the INHIBITION is 16.8%.
Regarding `COCC(=O)NCCC(=O)N1CCN(S(=O)(=O)c2ccc(Br)cc2)CC1`, the INHIBITION is 68.4%.
The value for `O=S(=O)(NCc1ccc(S(=O)(=O)N2CCCC2)s1)c1ccc(Cl)c(Cl)c1` was 40.6%; that for `Cc1[nH]c2ccc(C(=O)N3C[C@@H](O)[C@H](N4CCOCC4)C3)cc2c1C` was -29.8%; that for `CC(C)c1nc(CN(C)C2CCN(Cc3nnc(C4CC4)o3)C2)no1` (centres undefined) was -25.9%.
In the case of `CCOCc1cncc2c1CCN(C(=O)c1cscn1)C2` it was 62%; in that of `CNC(=O)N1CCC2(CC1)CC[C@@]1(C(=O)NC)CN(S(C)(=O)=O)C[C@@H]21`, 12.5%.
The value for `O=C(NCCO)Nc1cccc(Cl)c1SC(F)F` was 13%; that for `CC(C)=CCN1C(=O)[C@@H]2CC[C@H]1CN(c1ncccc1F)C2` was 12.7%.
With `CCC(=O)N1CCOC(c2cc(Nc3nncs3)cc(C)n2)C1` (centres undefined), the INHIBITION was 41%.
In the case of `Cc1ccc(CN(CCCN2CCOCC2)Cc2cncn2C)o1`, the INHIBITION is recorded as 30.4%.
Regarding `Cc1ccc(CN2CCC3(CC2)C(c2ccccc2)CC(=O)N3C)o1` (centres undefined), the INHIBITION is given as 51.2%.
`O=C(CCn1c(C(F)(F)F)cc2cccnc21)N1CCC(O)CC1`: the INHIBITION is listed as 29.2%.
With `O=C(NCc1ccccc1)C1CN(c2ccccn2)CCO1` (centres undefined), the INHIBITION is 22%.
The value for `Cc1cc2nc(SCC(=O)N3CCCC3)n(C)c(=O)c2[nH]1` was 19.3%.
In the case of `CC(NC(=O)NCCCn1ccnc1)c1nncn1C` (centres undefined), the INHIBITION was determined as -6.61%.
